High-throughput results (PubChem BioAssay)
An excerpt weighted towards active compounds, which were near 19% of everything screened.
HT1080NT lethal = kills 2HG-producing HT-1080-NT fibrosarcoma cells | HT-1080-NT fibrosarcoma viability, CellTiter-Glo ATP luminescence, 48 h | Potency, µM (series often up to 46.1 µM), most hits filed as cytotoxic | hit rate 1.6% among 360,000 | AID 686970;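 note: NT is the 2HG producing partner of a matched IDH1 knockdown line; nearly all actives have a fitted effect of over 55% in size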
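HT-1080-NT fibrosarcoma cells (2HG-overproducing), 750 cells/well in RPMI with 5% FBS, dosed after 2 h and incubated 48 h at 37C. CellTiter-Glo luminescence normalized to DMSO and no-cell wells; concentration-response curves fitted and classed.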
DT40 TDP1 no CPT = qHTS for Inhibitors of human tyrosyl-DNA phosphodiesterase 1 (TDP1): qHTS in cells in absence of CPT. DT40 Tdp1-/- hTDP1 cells, no CPT, ATP luminescence, 48 h. Potency, µM (doses to about 46.2 µM), usual class: inhibitors. hit rate 15% among 420,000. AID 686978, 2013; note: nearly all actives have a fitted effect of over 55% in size
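Cells were dispensed at 400 per well, compounds added by pin tool, plates incubated ≥48 hr at 37 °C, then CellTiter-Glo added for 30 min at room temperature before luminescence reading. Line: DT40 Tdp1-/- complemented with hTDP1; camptothecin omitted.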
DT40 TDP1 CPT = DT40-hTDP1 cell growth loss with CPT. chicken DT40 Tdp1-/-;hTDP1 cells + 20 nM CPT, ATP luminescence, 48 h. Potency, µM (highest dose often 46.2 µM), actives largely listed as inhibitors. hit rate 12% among 420,000. AID 686979; note: nearly all actives have a fitted effect of over 55% in size
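Cell growth measured by CellTiter-Glo luminescence after a minimum 48 h, 37 C compound exposure with 20 nM CPT in Tdp1-knockout DT40 cells stably expressing hTDP1, seeded 400/well; qHTS titration format.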
IL-1B inflam inh = inhibitors of inflammasome signaling (IL-1 beta secretion) | THP-1 LPS/ATP IL-1B secretion, AlphaLISA, 16 h; active compounds read low | hit rate 4.7% among 360,000 | activity change, % at 57.5 µM | AID 743279; in the data active = activity change below about -50%; inconclusive = mostly about -30% to -49%
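Secreted IL-1B measured by AlphaLISA bead assay after 16 h compound exposure of THP-1 cells; compounds (final up to 57.5 uM) added 1 h before LPS (250 ng/mL) and ATP (1.25 mM) stimulation; lower signal means less secretion.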
HT1080 IDH1KD tx = kills HT-1080 cells with IDH1 knockdown | AID 686971 | Potency, µM (doses to about 46.1 µM), usual class: cytotoxic | HT-1080 IDH1 knockdown viability, ATP luminescence, 48 h | hit rate 2% among 360,000
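Viability of IDH1-knockdown HT-1080 fibrosarcoma cells was assessed by CellTiter-Glo after 48 h at 37 °C with titrated compound; concentration-effect curves were classified by fit quality and response size.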
ELG1 DNA repair = blocks ELG1-dependent DNA repair in HEK293T cells. HEK293T ELG1-luciferase reporter, luminescence, 16 h; DNA damage induced by 5-fluorouridine. Potency, µM (doses to about 46.1 µM), hits mostly inhibitors. hit rate 2.3% among 330,000. AID 504467; note: nearly all actives have a fitted effect of over 55% in size
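DMSO vehicle served as the neutral condition. Each well held 2,000 cells given 5-fluorouridine plus compound; after 16 hr at 37 °C/5% CO2, ONE-Glo was added and luciferase measured 30 min later.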
A number is an active result; i = inactive; ? = inconclusive; nt = no result given; [ ] = another dose, or the depositor's remark. Unless noted, calls come from the whole dose curve; as a rule, active = well fitted curve in the direction sought with a large enough effect; inconclusive = small, poorly fitted or top-dose-only effect, or another doubt; inactive = no such curve, though single readings can be large; an effect the other way counts as inactive or inconclusive.

SMILES | HT1080NT lethal | DT40 TDP1 no CPT | DT40 TDP1 CPT | IL-1B inflam inh | HT1080 IDH1KD tx | ELG1 DNA repair
Cc1csc(N=Nc2ccc(N(C)C)cc2)[n+]1[O-] | ? | 9.2µM | 10µM | -80 | ? | nt
Cc1cc(C(=O)Nc2ccccc2-c2nc(CNC(=O)c3sc(C)nc3C)c(C)o2)c(C)o1 | nt | i | i[9.04 µM] | nt | nt | nt
CCN1CCCc2cc(CN(CCN3CCOCC3)C(=S)Nc3ccc(OC)c(Cl)c3)ccc21 | i | 9.2µM | ? | i | i | i
COc1ccc2cc(C#N)c(NC(C)C)nc2c1 | i | ? | i | i | i | i
CC1=C(C(=O)OCc2ccccc2)C(c2cccs2)N2C(=O)CCSC2=N1 (stereo not given) | i | i | i | -56 | i | i
O=c1c(O)c(-c2ccc3c(c2)OCO3)oc2ccccc12 | ? | ? | 18µM | i | ? | ?
C=CCN1C(=O)[C@@H]2Cc3c([nH]c4ccccc34)C(c3cc(OC)c(OC)c(OC)c3)N2C1=S (stereo not given in full) | ? | ? | ? | i | ? | i
CCOc1ccc(C(=O)c2ccc(OCC)c(N)c2)cc1N | i | 29µM | ? | ? | i | ?
COCC1CCCCN1Cc1cn[nH]c1-c1ccc2cc(OC)ccc2c1 (stereo not given) | i | ? | i | i | i | i
S=C(NNC(=S)Nc1ccccc1)Nc1ccccc1 | i | 3.3µM | 3.7µM | ? | i | ?
CC1CCC(NC(=O)c2ccc3c(c2)N(Cc2cccc(Cl)c2)C(=O)c2ccccc2S3(=O)=O)CC1 (stereo not given) | nt | i | i | nt | nt | nt
O=C(COC(=O)c1c(F)cccc1F)NC(=O)NCc1ccccc1 | i | i | i | i | i | nt
O=C(NN1CCN(Cc2ccccc2)CC1)c1ccc(Cl)cc1 | i | i | i | i | i | i
Cc1ccc(C)c(/C=N/NC(=S)NC(C)C)c1 | i | 5.8µM | 5.8µM | i | i | i
CCc1cc(-c2n[nH]c(C)c2-c2nc3ccccc3n2C)c(O)cc1O | ? | 18.4µM | ? | ? | ? | ?
O=C(N/N=C/c1sc(=O)n(-c2ccccc2)c1Cl)c1ccncc1 | i | ? | ? | i | ? | ?
O=C(Oc1cccc(C(=S)N2CCOCC2)c1)c1cc([N+](=O)[O-])cc([N+](=O)[O-])c1 | i | i | i | i | i | i
Cc1cc(C(=O)Nc2ccc3c(c2)CCC3)ccc1[N+](=O)[O-] | i | ? | i | -69 | i | nt
O=C(Nc1ccccc1N1CCOCC1)c1ccc(F)c(S(=O)(=O)N2CCOCC2)c1 | i[9.24 µM] | i | ? | i | i | i
COCCN1C(=O)c2ccccc2C(C(=O)NCCCN2CCCC2)C1c1c[nH]c2ccccc12 (stereo not given) | i | 25.9µM | ? | i | i | i
CN(CC(=O)Nc1ccccc1Cl)CC(=O)Nc1ccccc1[N+](=O)[O-] | i | 21µM | ? | i | i | ?
CCCCCCN1CCN(C2CN(Cc3cn(Cc4ccccc4)nn3)S(=O)(=O)C2)CC1 (stereo not given) | i | ? | i | i | i | nt
O=C(Nc1cccc2ccccc12)c1ccccc1 | i | i | ? | i | i | ?
CC1(C(=O)NCc2cccc(Cl)c2)Cc2c(-c3cccc(C(N)=O)c3)ccnc2O1 (stereo not given) | ? | ? | ? | i | ? | nt
O=C(c1cccnc1)C1CCCN(Cc2ccc3c(c2)CN(C(=O)c2cnccn2)CCO3)C1 (stereo not given) | nt | i | i[9.04 µM] | nt | nt | nt
SMILES | HT1080NT lethal | DT40 TDP1 no CPT | DT40 TDP1 CPT | IL-1B inflam inh | HT1080 IDH1KD tx | ELG1 DNA repair
Cc1ccc(-n2nc3c(=O)n(CC(=O)NCCCc4ccccc4)nc(C)c3c2C)cc1 | i | 23µM | ? | i | ? | i
Cc1cc(C)cc(NC(=O)CN(Cc2ccccc2)S(C)(=O)=O)c1 | i | 13µM | ? | i | i | i
COc1ccc(-n2c(-c3cccc(F)c3)nc3c(cnn3-c3ccc(C)cc3)c2=O)cc1 | nt | 25.9µM | 18.4µM | nt | nt | nt
COc1cccc(NC(=O)CSC2=Nc3ccccc3N=C(c3ccc(F)cc3)C2)c1 | nt | ? | 18µM | nt | nt | nt
Cc1noc(C)c1C(=O)N1CCC2(CCCN(c3ncccn3)C2)CC1 | nt | i | i | nt | nt | nt
CCCCCCCC(=O)OC[C@H](CO)OC(=O)CCCCCCC | nt | i[4.12 µM] | i[4.12 µM] | nt | nt | nt
CCOC(=O)C(=O)NC1CC=CCC1c1ccc2c(c1)OCO2 (stereo not given) | i | i | i | i | i | nt
CCCCCn1c(CCCNC(=O)CC)nc2ccccc21 | i | 16.4µM | 20.6µM | i | i | i
Cc1cccnc1C1=NOC(Cc2ccccc2)C(=O)N1C (stereo not given) | i | i | i | i | i | nt
Cn1cc(-c2cc3n(n2)CCC(=O)N3CCCC(=O)NCc2ccccc2Cl)c2ccccc21 | nt | 13µM | 16µM | nt | nt | nt
NS(=O)(=O)c1cc(Br)c2c(c1)S(=O)(=O)NCN2 | i | i | i | i | i | nt
O=C(NNC(=O)c1cc2cc(Br)ccc2oc1=O)c1ccc(O)cc1O | ? | 9.2µM | 5.2µM | i | 1.8µM | ?
COc1ccccc1N1CCN(S(=O)(=O)c2ccc(-c3cnc(C4CC4)o3)cc2)CC1 | i | 21µM | ? | i | i | i
COc1cc(CC(=O)OCC(=O)NC2CCCCC2C)cc(OC)c1OC (stereo not given) | i | i | i | i | i | i
Cc1nn2c(-c3cccc(NC(=O)CSc4nc5ccccc5o4)c3)nnc2c2ccccc12 | i | 7.31µM | 11.6µM | i | i | ?
COc1ccccc1C(=O)Nc1c(C(=O)N2CCN(c3ccccc3F)CC2)oc2ccccc12 | nt | 16µM | 16µM | nt | nt | nt
Cc1ccc(CN2CCC(CNc3ncnc4onc(-c5ccc(Cl)cc5)c34)CC2)cc1 | nt | 16µM | 18µM | nt | nt | nt
COC(=O)c1cn(C(=O)c2cc(OC)c(OC)c(OC)c2)c2ccccc12 | i | ? | i | i | i | i
COc1ccc(-c2nnn(CC(=O)N(CC(=O)NC3CCCC3)c3ccccc3)n2)cc1OC | i | 15µM | ? | i | i | i
CCc1ccc(CN2CCCC(C(=O)N3CCCCC3)C2)cc1 (stereo not given) | i | i | i | i | i | i
O=C(Nc1cccc([N+](=O)[O-])c1)Nc1ccc2c(c1)CCC2 | i | ? | 21µM | ? | ? | ?
O=C(NCCCN1CCOCC1)C(=O)N/N=C/c1cccc2ccccc12 | i | i | i | i | i | i
